Assay results: the supplement of paper PMC11732987, “Enantioselective OTUD7B fragment discovery through chemoproteomics screening and high-throughput optimisation” (Communications Chemistry, 2025)

Legend:
Experiment in all cases: log2 ratio of Biotin-Ahx-Ub-VS probe labelling (fragment/DMSO); higher = less target engagement (more negative = stronger competition), active = hit call of the paper (q ≤ 0.05, log2 ratio ≤ -1)
Details in all cases: compound concentration: 200 uM; treatment time: 3 h
ALG13 = target: T1, ALG13 (UniProt Q9NP73)
T1 sequence (whole entry): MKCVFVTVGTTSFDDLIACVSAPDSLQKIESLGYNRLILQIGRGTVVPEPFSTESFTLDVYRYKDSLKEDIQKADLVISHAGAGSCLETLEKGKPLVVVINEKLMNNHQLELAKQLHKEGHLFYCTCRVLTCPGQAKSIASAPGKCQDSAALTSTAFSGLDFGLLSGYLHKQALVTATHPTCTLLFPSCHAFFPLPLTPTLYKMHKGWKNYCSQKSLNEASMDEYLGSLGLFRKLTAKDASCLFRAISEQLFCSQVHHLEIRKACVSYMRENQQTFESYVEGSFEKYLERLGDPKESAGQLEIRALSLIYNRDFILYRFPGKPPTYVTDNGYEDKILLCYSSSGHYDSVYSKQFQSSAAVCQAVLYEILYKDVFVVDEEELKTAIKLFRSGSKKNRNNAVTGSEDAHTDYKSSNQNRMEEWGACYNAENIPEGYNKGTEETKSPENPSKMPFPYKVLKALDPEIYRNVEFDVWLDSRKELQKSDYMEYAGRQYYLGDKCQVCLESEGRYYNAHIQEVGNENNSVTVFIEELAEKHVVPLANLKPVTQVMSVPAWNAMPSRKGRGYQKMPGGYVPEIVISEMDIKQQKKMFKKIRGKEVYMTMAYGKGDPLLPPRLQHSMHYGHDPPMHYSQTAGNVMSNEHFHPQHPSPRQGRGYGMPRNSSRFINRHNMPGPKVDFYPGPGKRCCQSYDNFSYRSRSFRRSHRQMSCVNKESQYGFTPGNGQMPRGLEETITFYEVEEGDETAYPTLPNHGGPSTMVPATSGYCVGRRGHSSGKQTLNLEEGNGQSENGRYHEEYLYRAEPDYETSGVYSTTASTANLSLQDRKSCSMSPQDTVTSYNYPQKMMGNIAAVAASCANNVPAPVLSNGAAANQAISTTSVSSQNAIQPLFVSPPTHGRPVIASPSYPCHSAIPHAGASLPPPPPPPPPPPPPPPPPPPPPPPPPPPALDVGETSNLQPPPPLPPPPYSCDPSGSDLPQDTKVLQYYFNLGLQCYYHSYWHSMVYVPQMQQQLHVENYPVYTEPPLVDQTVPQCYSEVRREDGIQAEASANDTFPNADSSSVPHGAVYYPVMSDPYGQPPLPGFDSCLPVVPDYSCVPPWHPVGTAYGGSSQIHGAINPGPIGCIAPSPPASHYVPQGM
In short: (§1)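 Fragment (200 µM) or vehicle was incubated for 3 h with triplicate HEK293T lysate samples of 495 µg, which were then treated with Biotin-Ahx-Ub-VS at 0.5 µM final for 1 h. Labelled DUBs were enriched on NeutrAvidin, digested with LysC and trypsin, and analysed by diaPASEF LC-MS/MS. Values are average log2 fragment/vehicle ratios from an unpaired t-test on global-median-normalised Spectronaut label-free quantities, using proteins with ≥2 unique peptides.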

ATXN3 = ATXN3 (UniProt P54252)
In short: as §1

BAP1 = target: T2, BAP1 (UniProt Q92560)
T2 sequence (whole entry): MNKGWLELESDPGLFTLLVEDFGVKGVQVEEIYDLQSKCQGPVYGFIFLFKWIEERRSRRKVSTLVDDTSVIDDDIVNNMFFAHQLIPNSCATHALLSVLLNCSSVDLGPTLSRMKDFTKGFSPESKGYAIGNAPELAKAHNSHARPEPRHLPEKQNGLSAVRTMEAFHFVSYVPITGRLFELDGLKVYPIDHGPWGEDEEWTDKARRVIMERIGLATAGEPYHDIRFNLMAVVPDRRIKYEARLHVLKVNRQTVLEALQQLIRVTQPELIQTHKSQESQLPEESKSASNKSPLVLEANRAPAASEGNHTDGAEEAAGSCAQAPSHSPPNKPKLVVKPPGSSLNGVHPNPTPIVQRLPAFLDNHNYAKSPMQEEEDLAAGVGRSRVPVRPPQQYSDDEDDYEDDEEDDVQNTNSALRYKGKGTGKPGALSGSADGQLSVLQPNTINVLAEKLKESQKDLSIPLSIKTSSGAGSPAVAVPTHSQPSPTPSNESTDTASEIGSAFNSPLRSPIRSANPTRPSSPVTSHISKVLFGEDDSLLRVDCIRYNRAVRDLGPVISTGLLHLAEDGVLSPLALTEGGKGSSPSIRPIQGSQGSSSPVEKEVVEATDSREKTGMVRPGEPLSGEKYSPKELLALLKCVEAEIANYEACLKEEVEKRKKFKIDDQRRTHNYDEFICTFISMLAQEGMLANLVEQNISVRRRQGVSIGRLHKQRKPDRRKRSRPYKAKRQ
In short: as §1

EIF3F = EIF3F (UniProt O00303)
In short: as §1

EIF3H = EIF3H (UniProt O15372)
In short: as §1

FAM105A = target: T3, FAM105A (UniProt Q9NUU6)
T3 sequence (whole entry): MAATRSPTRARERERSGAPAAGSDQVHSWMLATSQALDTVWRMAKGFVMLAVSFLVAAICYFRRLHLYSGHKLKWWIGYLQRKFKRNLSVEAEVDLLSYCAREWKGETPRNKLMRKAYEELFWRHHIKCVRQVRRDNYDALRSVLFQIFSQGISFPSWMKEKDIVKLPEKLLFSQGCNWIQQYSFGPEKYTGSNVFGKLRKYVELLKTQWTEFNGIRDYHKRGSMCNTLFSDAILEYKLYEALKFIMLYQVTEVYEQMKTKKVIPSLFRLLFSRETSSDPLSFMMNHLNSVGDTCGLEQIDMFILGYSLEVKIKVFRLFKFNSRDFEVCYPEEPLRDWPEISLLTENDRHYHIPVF
In short: as §1

OTUB1 = OTUB1 (UniProt Q96FW1)
In short: as §1

OTUD4 = target: T4, OTUD4 (UniProt Q01804)
T4 sequence (whole entry): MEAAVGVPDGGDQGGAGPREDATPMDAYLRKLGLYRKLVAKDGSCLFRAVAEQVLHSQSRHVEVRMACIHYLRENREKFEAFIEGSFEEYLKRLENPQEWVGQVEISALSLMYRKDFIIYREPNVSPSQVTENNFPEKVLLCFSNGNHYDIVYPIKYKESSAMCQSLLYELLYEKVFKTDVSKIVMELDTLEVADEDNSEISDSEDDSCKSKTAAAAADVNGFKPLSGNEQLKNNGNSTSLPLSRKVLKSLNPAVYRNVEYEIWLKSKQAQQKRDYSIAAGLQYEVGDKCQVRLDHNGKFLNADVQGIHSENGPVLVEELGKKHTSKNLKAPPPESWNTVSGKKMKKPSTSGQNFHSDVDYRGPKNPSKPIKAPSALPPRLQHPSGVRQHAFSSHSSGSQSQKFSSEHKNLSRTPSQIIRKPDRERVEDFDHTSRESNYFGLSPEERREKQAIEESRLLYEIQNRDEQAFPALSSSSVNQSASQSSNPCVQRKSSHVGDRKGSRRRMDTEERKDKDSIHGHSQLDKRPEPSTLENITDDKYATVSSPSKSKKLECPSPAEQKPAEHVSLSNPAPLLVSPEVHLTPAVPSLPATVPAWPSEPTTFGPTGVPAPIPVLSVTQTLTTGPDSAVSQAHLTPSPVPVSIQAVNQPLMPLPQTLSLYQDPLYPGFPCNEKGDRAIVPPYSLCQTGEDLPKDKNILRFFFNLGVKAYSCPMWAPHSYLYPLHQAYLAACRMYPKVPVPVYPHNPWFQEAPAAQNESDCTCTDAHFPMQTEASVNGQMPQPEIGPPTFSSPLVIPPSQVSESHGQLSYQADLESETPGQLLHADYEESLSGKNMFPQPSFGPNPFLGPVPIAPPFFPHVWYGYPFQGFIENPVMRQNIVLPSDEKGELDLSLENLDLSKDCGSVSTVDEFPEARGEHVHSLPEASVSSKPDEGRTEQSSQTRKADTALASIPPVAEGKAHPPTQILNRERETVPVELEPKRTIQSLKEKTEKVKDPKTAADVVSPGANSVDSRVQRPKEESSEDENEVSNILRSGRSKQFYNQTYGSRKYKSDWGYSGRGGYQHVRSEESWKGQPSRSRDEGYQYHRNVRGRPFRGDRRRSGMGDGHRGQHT
In short: as §1

OTUD5 = target: T5, OTUD5 (UniProt Q96G74)
T5 sequence (whole entry): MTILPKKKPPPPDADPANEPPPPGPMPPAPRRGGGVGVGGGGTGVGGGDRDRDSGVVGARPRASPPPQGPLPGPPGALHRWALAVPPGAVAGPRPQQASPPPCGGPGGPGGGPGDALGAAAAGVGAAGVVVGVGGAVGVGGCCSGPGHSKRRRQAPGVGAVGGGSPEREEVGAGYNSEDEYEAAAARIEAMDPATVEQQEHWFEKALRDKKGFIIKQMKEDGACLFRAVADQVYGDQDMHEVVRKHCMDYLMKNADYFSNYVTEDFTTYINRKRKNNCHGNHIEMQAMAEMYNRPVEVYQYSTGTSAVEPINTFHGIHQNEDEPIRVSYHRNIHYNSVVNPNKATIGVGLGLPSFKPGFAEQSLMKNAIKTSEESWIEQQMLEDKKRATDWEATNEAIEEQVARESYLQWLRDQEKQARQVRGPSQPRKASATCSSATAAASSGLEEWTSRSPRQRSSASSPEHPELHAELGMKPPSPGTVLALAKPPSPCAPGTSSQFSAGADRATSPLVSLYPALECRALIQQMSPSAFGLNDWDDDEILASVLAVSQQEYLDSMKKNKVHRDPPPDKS
In short: as §1

Measured: log2 ratio of Biotin-Ahx-Ub-VS probe labelling

EIF3F, sequence (O00303 whole entry): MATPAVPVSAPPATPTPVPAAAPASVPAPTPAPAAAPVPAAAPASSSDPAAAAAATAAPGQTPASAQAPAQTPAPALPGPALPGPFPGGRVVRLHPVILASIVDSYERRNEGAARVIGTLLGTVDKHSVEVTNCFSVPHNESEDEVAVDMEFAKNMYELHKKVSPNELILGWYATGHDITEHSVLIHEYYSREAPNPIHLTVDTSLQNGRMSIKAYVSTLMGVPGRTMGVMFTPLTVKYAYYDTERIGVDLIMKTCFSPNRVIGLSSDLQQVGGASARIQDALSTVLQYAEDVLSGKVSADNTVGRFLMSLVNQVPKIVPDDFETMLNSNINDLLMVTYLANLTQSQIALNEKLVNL
OTUB1, sequence (Q96FW1 whole entry): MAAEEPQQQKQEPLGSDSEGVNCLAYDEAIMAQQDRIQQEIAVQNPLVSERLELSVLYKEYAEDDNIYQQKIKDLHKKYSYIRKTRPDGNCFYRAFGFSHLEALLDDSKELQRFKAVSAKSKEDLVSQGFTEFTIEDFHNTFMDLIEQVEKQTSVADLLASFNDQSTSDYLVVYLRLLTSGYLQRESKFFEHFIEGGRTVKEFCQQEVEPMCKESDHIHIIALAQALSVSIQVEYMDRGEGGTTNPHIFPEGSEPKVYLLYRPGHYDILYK
EIF3H, sequence (O15372 whole entry): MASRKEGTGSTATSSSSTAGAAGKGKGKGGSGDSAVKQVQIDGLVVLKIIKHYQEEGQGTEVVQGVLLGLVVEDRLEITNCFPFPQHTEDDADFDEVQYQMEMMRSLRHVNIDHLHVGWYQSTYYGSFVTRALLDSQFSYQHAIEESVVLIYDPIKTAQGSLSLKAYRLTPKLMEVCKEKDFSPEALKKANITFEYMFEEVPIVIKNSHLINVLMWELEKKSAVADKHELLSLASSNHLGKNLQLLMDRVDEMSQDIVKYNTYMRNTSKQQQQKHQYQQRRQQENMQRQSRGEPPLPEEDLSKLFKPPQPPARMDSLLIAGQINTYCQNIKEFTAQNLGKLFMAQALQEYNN
ATXN3, sequence (P54252 whole entry): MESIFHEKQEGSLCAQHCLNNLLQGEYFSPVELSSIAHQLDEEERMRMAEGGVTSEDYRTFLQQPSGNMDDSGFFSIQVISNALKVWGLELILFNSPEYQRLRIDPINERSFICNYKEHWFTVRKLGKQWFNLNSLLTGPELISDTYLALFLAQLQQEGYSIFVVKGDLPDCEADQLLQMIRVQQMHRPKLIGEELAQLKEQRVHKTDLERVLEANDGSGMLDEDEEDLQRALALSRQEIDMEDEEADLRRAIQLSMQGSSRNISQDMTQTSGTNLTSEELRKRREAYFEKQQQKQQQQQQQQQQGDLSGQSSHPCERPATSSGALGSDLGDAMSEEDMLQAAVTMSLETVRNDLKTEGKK

O=C(CCl)Nc1ccc2c(c1)OC(F)(F)O2
inactive: ALG13 0.0874 | ATXN3 -0.411 | EIF3F -0.0462 | EIF3H 0.0852 | FAM105A -0.278 | OTUB1 0.13 | OTUD4 -0.422 | OTUD5 -0.515
active: BAP1 -1.92
